Seven molecules from PubChem BioAssay (NCI) can be followed below.

Test systems include NCI-H23 lung; NCI-H226 lung; NCI-H322M lung; HOP-62 NSCLC; NCI-H460 lung; HOP-92 NSCLC; NCI-H522 lung; A549/ATCC NSCLC; 786-0 renal; COLO 205 colon; DU-145 prostate; K-562 leukemia; MALME-3M melanoma; MDA-MB-231 breast; RXF 393 renal; SF-268 CNS; SF-295 CNS; SF-539 CNS; UACC-257 melanoma; M14 melanoma.
Holding throughout (experiment): NCI-60 one-dose screen, 48 h (100 = growth as untreated, 0 = no growth, -100 = all killed)
Common to all, as to conditions: 10 µM unless noted

This is part of a sample that, as a whole, favours compounds with a hit. Of some 83,000 tested, about 20% had one in any assay.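 A percent growth of 40 corresponds to 60% growth inhibition; 0 means no net growth; -100 means all cells died. Active threshold: below 10.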 Unmarked numbers belong to inactive results. Active and inactive are the calls of the source.

Take `c1cc2ccc1CNCCN1CCNCc3ccc(cc3)Oc3ccc(cc3)CNCCN(CCNCc3ccc(cc3)O2)CCNCc2ccc(cc2)Oc2ccc(cc2)CNCC1`: the growth in the assay with NCI-H23 lung is -79.3% (active); in the assay with NCI-H226 lung it was -56.6% (active); with NCI-H322M lung it was -28.5% (active); with HOP-62 NSCLC, -78.2% (active); in the assay with NCI-H460 lung, -66.3% (active); in the assay with HOP-92 NSCLC, -92.2% (active). Further, the growth with NCI-H522 lung was -84.3% (active); in the assay with A549/ATCC NSCLC it was -79.1% (active); with 786-0 renal it was 66.2%; in the assay with COLO 205 colon, -86.8% (active); in the assay with DU-145 prostate, -88.6% (active); in the assay with K-562 leukemia it was -23.7% (active). The growth in the assay with MALME-3M melanoma is -5.04% (active); with MDA-MB-231 breast, -87% (active); in the assay with RXF 393 renal, -30.8% (active); in the assay with SF-268 CNS it was -88% (active); in the assay with SF-295 CNS it was 6.02% (active); in the assay on SF-539 CNS it was -89.2% (active). Further, the figures for the growth in the assay with UACC-257 melanoma and in the assay with M14 melanoma were 37.5% and 94.8%, respectively.

As for `O=C(O)c1cccc(CN2CCN(c3cc4c(cc3F)c(=O)c(C(=O)O)cn4C3CC3)CC2)c1O`, the growth was 101% with NCI-H23 lung; 106% in the assay on NCI-H226 lung; 111% with NCI-H322M lung; 105% with HOP-62 NSCLC; 106% with NCI-H460 lung; 97% in the assay on HOP-92 NSCLC. Moreover, the growth in the assay with NCI-H522 lung was 87.1%; with A549/ATCC NSCLC it was 99.5%; with 786-0 renal, 102%; in the assay on COLO 205 colon, 103%; with DU-145 prostate it was 112%; in the assay with K-562 leukemia, 102%. In addition, the growth was 96.3% in the assay on MALME-3M melanoma; 106% in the assay with MDA-MB-231 breast; 118% in the assay with RXF 393 renal; 105% in the assay with SF-268 CNS; 104% in the assay on SF-295 CNS; 101% in the assay with SF-539 CNS. The growth in the assay on UACC-257 melanoma was 97.7%; in the assay on M14 melanoma, 101%.

Take `O=C(Nc1cc(-c2cccnc2)nc(NCCCN2CCOCC2)n1)c1cc(Br)cc(C(F)(F)F)c1`: the growth was 80.9% in the assay with NCI-H23 lung; 73.8% in the assay on NCI-H226 lung; 58.2% with NCI-H322M lung; 69.4% with HOP-62 NSCLC; 56% with NCI-H460 lung; 34.6% in the assay on HOP-92 NSCLC. Also, the growth with NCI-H522 lung is 60.2%; in the assay with A549/ATCC NSCLC, 67.9%; in the assay on 786-0 renal, 51.8%; in the assay with COLO 205 colon, 1.11% (active); with DU-145 prostate, 82.6%; in the assay with K-562 leukemia, 8.84% (active). Besides, the growth with MALME-3M melanoma was -7.83% (active); in the assay with MDA-MB-231 breast it was 32.7%; with RXF 393 renal, 52.8%; with SF-268 CNS, 60.9%; in the assay with SF-295 CNS, -22.8% (active); in the assay with SF-539 CNS it was 66.5%. The figures for the growth with UACC-257 melanoma and with M14 melanoma were -27.1% (active) and -72.1% (active), respectively.

Turning to `O=C1Cc2c(sc3c(F)cccc23)C(c2ccccc2[N+](=O)[O-])N1` (stereo not given), the growth with NCI-H23 lung was 98.6%; in the assay with NCI-H226 lung it was 79.3%; with NCI-H322M lung, 99%; in the assay with HOP-62 NSCLC it was 91.5%; in the assay on NCI-H460 lung it was 76.9%; in the assay on HOP-92 NSCLC, 92.2%. In addition, the growth with NCI-H522 lung is 102%; in the assay on A549/ATCC NSCLC, 106%; in the assay on 786-0 renal, 110%; in the assay on COLO 205 colon it was 113%; in the assay with DU-145 prostate it was 107%; in the assay on K-562 leukemia, 97.1%. Further, the growth is 94.5% in the assay on MALME-3M melanoma; 84.9% with MDA-MB-231 breast; 125% in the assay with RXF 393 renal; 93.8% in the assay on SF-268 CNS; 101% in the assay on SF-295 CNS; 89.4% with SF-539 CNS. The growth was 120% in the assay with UACC-257 melanoma and 101% with M14 melanoma.

Take `C=C(C)[C@@H]1CC[C@]2(C)[C@H](CC[C@@H]3[C@@H]([C@@](C)(O)CCC=C(C)C)CC[C@]32C)[C@@]1(C)CCC(=O)O`: the growth with NCI-H23 lung was -5.71% [100 µM] (active); in the assay with NCI-H226 lung it was -41.5% [100 µM] (active); in the assay on NCI-H322M lung, -6.31% [100 µM] (active); with HOP-62 NSCLC it was -61.4% [100 µM] (active); in the assay with NCI-H460 lung it was -34.9% [100 µM] (active); in the assay with HOP-92 NSCLC it was -49.4% [100 µM] (active). Further, the growth was -13.6% [100 µM] (active) in the assay on NCI-H522 lung; 14.9% [100 µM] with A549/ATCC NSCLC; 1.09% [100 µM] (active) in the assay with 786-0 renal; -69.5% [100 µM] (active) with COLO 205 colon; 7.93% [100 µM] (active) in the assay on DU-145 prostate; 11.6% [100 µM] with K-562 leukemia. Also, the growth with MALME-3M melanoma is -39.6% [100 µM] (active); with MDA-MB-231 breast, -39.5% [100 µM] (active); in the assay on RXF 393 renal, -69.2% [100 µM] (active); with SF-268 CNS, -17.9% [100 µM] (active); in the assay with SF-295 CNS, -59.9% [100 µM] (active); in the assay on SF-539 CNS it was -85.7% [100 µM] (active). Besides, the values for the growth with UACC-257 melanoma and with M14 melanoma were 28.9% [100 µM] and 2.42% [100 µM] (active), respectively.

Consider `Cc1ccc(-n2nc3n(/c2=N\C(=O)NS(=O)(=O)c2ccc(C)cc2)CCN3C2=NCCN2)cc1`, for which the growth in the assay with NCI-H23 lung was 106%; in the assay with NCI-H226 lung, 95.3%; in the assay with NCI-H322M lung, 105%; with HOP-62 NSCLC, 93.4%; in the assay on NCI-H460 lung, 106%; in the assay on HOP-92 NSCLC, 104%. Also, the growth with NCI-H522 lung was 88.6%; in the assay on A549/ATCC NSCLC, 95.4%; with 786-0 renal, 99.4%; in the assay on COLO 205 colon, 115%; in the assay with DU-145 prostate, 108%; in the assay with K-562 leukemia, 109%. For the same molecule, the growth in the assay on MALME-3M melanoma was 106%; with MDA-MB-231 breast it was 99.7%; in the assay on RXF 393 renal it was 123%; with SF-268 CNS, 103%; with SF-295 CNS it was 102%; in the assay on SF-539 CNS it was 95.1%. Besides, the growth in the assay with UACC-257 melanoma is 98.1%; with M14 melanoma it was 101%.

Regarding `CC(C)[N+](C)(C)CC(O)COc1cccc2ccccc12` (stereo not given), the growth in the assay on NCI-H23 lung was 95.5%; in the assay on NCI-H226 lung it was 107%; with NCI-H322M lung it was 112%; in the assay on HOP-62 NSCLC, 106%; with NCI-H460 lung, 109%; in the assay with HOP-92 NSCLC, 81.4%. Besides, the growth is 114% in the assay with NCI-H522 lung; 101% in the assay with A549/ATCC NSCLC; 121% in the assay with 786-0 renal; 104% in the assay on COLO 205 colon; 106% in the assay on DU-145 prostate; 106% in the assay with K-562 leukemia. Also, the growth in the assay with MALME-3M melanoma is 103%; with MDA-MB-231 breast, 103%; with RXF 393 renal, 115%; with SF-268 CNS it was 94%; in the assay with SF-295 CNS, 104%; in the assay on SF-539 CNS, 96%. The values for the growth in the assay with UACC-257 melanoma and in the assay on M14 melanoma were 90.4% and 107%, respectively.
